{
  "source": "PubChem BioAssay",
  "note": "Activity calls are given as the source filed them.",
  "data": [
    {"assay": "growth of efflux-deficient E. coli DRC39 – strain DRC39, OD650, 48 h, E. coli filamentation inducers, primary screen (AID 1179);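 also: screen aims at cell division blockers that make cells filament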", "conditions": "E. coli DRC39 delta-acrAB growth, higher = more signal, called active from +8 up or from −8 down", "values": [
      {"smiles": "C=CCOC(=O)[C@@H]1[C@H]2C(=O)O[C@H](c3ccccc3)[C@H](c3ccccc3)N2[C@H](c2ccc(OCCOC(=O)[C@@H]3C[C@@H]4C(=O)N[C@@H](Cc5ccccc5)C(=O)N4[C@@H]3c3ccc(O)cc3)cc2)[C@@]12C(=O)Nc1ccc(I)cc12", "z-score": "-1.53 (inactive)"},
      {"smiles": "C=CCNC(=O)[C@@H]1[C@H]2C(=O)O[C@H](c3ccccc3)[C@H](c3ccccc3)N2[C@H](c2ccc(OCCO)cc2)[C@@]12C(=O)Nc1ccc(C#Cc3ccc(OC)cc3)cc12", "z-score": "-1.2 (inactive)"},
      {"smiles": "CCOC(=O)C[C@H]1[C@H](OC(=O)Cc2ccc3c(c2)OCO3)[C@@H](NC(=O)c2ccc(-c3ccccc3)cc2)c2cc(OCCCO)ccc2N1C(=O)c1ccc2ccccc2n1", "z-score": "0.455 (inactive)"},
      {"smiles": "Cc1ccc(S[C@]2(C(=O)NCC(F)(F)F)CC(=O)N(C(C)C)[C@@H]2c2ccc(CO)cc2I)cc1", "z-score": "-0.105 (inactive)"},
      {"smiles": "C=CCC(OC(C)=O)[C@@H]1[C@@H](N(Cc2ccc(-c3cccc(C(F)(F)F)c3)o2)C(=O)Cc2ccc(F)cc2)c2cc(OCCCO)ccc2N1C(=O)Cc1ccc(OC)cc1", "note": "(stereo not given in full)", "z-score": "0.671 (inactive)"},
      {"smiles": "COCCCN1C(=O)[C@@]2(Cc3ccccc31)c1ccccc1C(=O)N(Cc1ccccc1C(F)(F)F)[C@H]2c1ccc(CO)cc1", "z-score": "-0.297 (inactive)"},
      {"smiles": "CCOC1=C2C(CN(S(=O)(=O)c3ccc(C)cc3)C2c2ccc(C)cc2)C2C(=O)N(c3ccccc3)C(=O)C2C1", "note": "(stereo not given)", "z-score": "0.758 (inactive)"},
      {"smiles": "CC(C)(C)OC(=O)CC[C@@]1(C(=O)NCC(O)CO)N=C(c2ccc(OCCCO)cc2)O[C@@H]1c1ccccc1N=[N+]=[N-]", "note": "(stereo not given in full)", "z-score": "1.65 (inactive)"},
      {"smiles": "[N-]=[N+]=NCc1ccccc1C[C@]1(C(=O)N2CCOCC2)N=C(c2ccc(OCCCO)cc2)O[C@H]1c1ccccc1N=[N+]=[N-]", "z-score": "0.957 (inactive)"}
    ]},
    {"assay": "viability profiling in RPMI8226 myeloma cells – cell-based, resazurin fluorescence, basal, 24 h, PK04 Diversity Set, profiling panel (AID 1180);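 also: RPMI8826 multiple myeloma cell line at 5000 cells per well; test concentration not given here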", "conditions": "higher = more signal", "values": [
      {"smiles": "O=C1OCC=C[C@H]2OC34C=CCN(CCN5CCOCC5)C(=O)[C@H]3N(CCCO)C(=O)[C@@H]4[C@@H]12", "note": "(stereo not given in full)", "z-score": -0.0279},
      {"smiles": "[N-]=[N+]=Nc1ccccc1C[C@@]1(C(=O)NCCN2CCOCC2)N=C(c2ccc(OCCCO)cc2)O[C@@H]1c1ccccc1", "z-score": -0.125},
      {"smiles": "COc1ccc(C(=O)Nc2ccc(CN3C(=O)[C@@]4(O[C@@H](CCO)[C@H]([Si](C)(C)c5ccc(OC)cc5)[C@H]4C)c4ccccc43)cc2)cc1", "z-score": -5.97},
      {"smiles": "CC(C)(C)OC(=O)CC[C@@]1(C(N)=O)N=C(c2ccc(OCCCO)cc2)O[C@@H]1c1ccccc1", "z-score": -0.359},
      {"smiles": "COc1ccc(C(=O)Nc2ccc(CN3C(=O)[C@@]4(O[C@@H](CC(=O)N5CCC[C@H]5CO)[C@H]([Si](C)(C)c5ccc(OC)cc5)[C@H]4C)c4ccccc43)cc2)cc1", "z-score": -0.677},
      {"smiles": "CN1C(=O)C2C=CC(C(O)C3CCCCC3)N(Nc3ccc([N+](=O)[O-])cc3[N+](=O)[O-])C2C1=O", "note": "(stereo not given)", "z-score": -0.373},
      {"smiles": "CN1C(=O)C2C=CC(C(O)Cc3ccccc3)N(Nc3ccccc3)C2C1=O", "note": "(stereo not given)", "z-score": -0.541},
      {"smiles": "COc1ccc(CCNC(=O)[C@@]2(Sc3ccc(C)cc3)CC(=O)N(C3CCCCC3)[C@@H]2c2ccc(CO)cc2I)cc1", "z-score": -1.2},
      {"smiles": "O=C1OCCC/C=C\\[C@H]2OC34C=CCN(CCN5CCOCC5)C(=O)[C@H]3N(CCCO)C(=O)[C@@H]4C12", "note": "(stereo not given in full)", "z-score": 0.125},
      {"smiles": "C=CCC(OC(C)=O)[C@@H]1[C@@H](N(Cc2ccc(-c3ccccc3)cc2)C(=O)Cc2ccc(F)cc2)c2cc(OCCCO)ccc2N1C(=O)c1ccc(-c2ccccc2)cc1", "note": "(stereo not given in full)", "z-score": 1.48},
      {"smiles": "O=C(c1ccccc1)N1Cc2ccccc2[C@@H]2OC(c3ccc(OCCCO)cc3)=N[C@]2(Cc2ccccc2)C1=O", "z-score": -2.49},
      {"smiles": "COC(=O)C(CC#Cc1ccc2c(c1)[C@]1(C(=O)N2)[C@H](C(=O)O)[C@H]2C(=O)O[C@H](c3ccccc3)[C@H](c3ccccc3)N2[C@@H]1c1ccc(O)cc1)C(=O)OC", "z-score": -0.0124},
      {"smiles": "O=C1NCC(=O)N2[C@@H]1C[C@@H](C(=O)O)[C@H]2c1cccc(OCCO)c1", "z-score": -0.828},
      {"smiles": "C=CCNC(=O)[C@@H]1[C@H]2C(=O)O[C@H](c3ccccc3)[C@H](c3ccccc3)N2[C@H](c2ccc(OCCO)cc2)[C@@]12C(=O)Nc1ccc(C#CCCO)cc12", "z-score": -0.114},
      {"smiles": "C=C(/C(=C/C[C@@H](OC(C)=O)c1ccc(OCCO)cc1)c1cnc2ccccc2c1)C(C)C", "z-score": 1.05},
      {"smiles": "CN(C)C(=O)[C@]1(Cc2ccccc2N=[N+]=[N-])N=C(c2ccc(OCCCO)cc2)O[C@@H]1c1ccccc1", "z-score": 0.0542},
      {"smiles": "COc1ccc(CCN2C(=O)[C@@]3(c4ccc([N+](=O)[O-])cc4)CC(=O)N(C4CCCCC4)[C@@H]3c3ccc(CO)cc32)cc1", "z-score": -0.749},
      {"smiles": "C[N+](C)(C)CCCCNC(=O)[C@H]1C[C@H]2C(=O)N[C@@H](Cc3ccccc3)C(=O)N2[C@H]1c1ccc(O)cc1", "z-score": -0.9},
      {"smiles": "O=C1O[C@H](c2ccccc2)[C@H](c2ccccc2)N2[C@H]1[C@@H](C(=O)N1CCN(c3ncccn3)CC1)[C@]1(C(=O)Nc3ccc(C#CC4=CCCCC4)cc31)[C@H]2c1ccc(O)cc1", "z-score": -0.441},
      {"smiles": "COC(=O)[C@@]1(Cc2ccccc2)[C@H]2c3cc(C(=O)N(C)C)n(CCSCCO)c3C[C@H]2CN1C(=O)c1ccccc1", "z-score": -0.151},
      {"smiles": "CC(C)OC(=O)C=C1C[C@@H](c2ccccc2C(F)(F)F)O[C@@H](c2ccccc2C(F)(F)F)O1", "z-score": -0.818},
      {"smiles": "COCCCNC(=O)[C@@]1(Cc2ccccc2)N=C(c2ccc(OCCCO)cc2)O[C@H]1c1ccccc1", "z-score": 0.297},
      {"smiles": "CCCCC=C[C@@H](NC(=O)Oc1cccc(C(F)(F)F)c1)c1ccccc1", "z-score": -2.1},
      {"smiles": "O=C1C2C=CC(C(O)C(c3ccccc3)c3ccccc3)N(n3cnnc3)C2C(=O)N1Cc1ccccc1", "note": "(stereo not given)", "z-score": -1.11},
      {"smiles": "Cc1ccc(S[C@]2(C(=O)NCC(C)C)CC(=O)N(Cc3cc(C(F)(F)F)cc(C(F)(F)F)c3)[C@@H]2c2ccc(CO)cc2I)cc1", "z-score": -2.27},
      {"smiles": "COc1cc2c(cc1O)C(C1CC1)N(Cc1cc3c(cc1Br)OCO3)CC2", "note": "(stereo not given)", "z-score": -3.52},
      {"smiles": "CCCCC(=C=CC[C@@H](O)c1ccccc1OCCO)CCO", "z-score": -0.552},
      {"smiles": "C=CCOC(=O)[C@@H]1[C@H]2C(=O)O[C@H](c3ccccc3)[C@H](c3ccccc3)N2[C@H](c2ccc(OCCOC(=O)[C@@H]3C[C@@H]4C(=O)N[C@@H](Cc5ccccc5)C(=O)N4[C@@H]3c3ccc(O)cc3)cc2)[C@@]12C(=O)Nc1ccc(I)cc12", "z-score": 0.411},
      {"smiles": "C=CCNC(=O)[C@@H]1[C@H]2C(=O)O[C@H](c3ccccc3)[C@H](c3ccccc3)N2[C@H](c2ccc(OCCO)cc2)[C@@]12C(=O)Nc1ccc(C#Cc3ccc(OC)cc3)cc12", "z-score": -1.25},
      {"smiles": "CCOC(=O)C[C@H]1[C@H](OC(=O)Cc2ccc3c(c2)OCO3)[C@@H](NC(=O)c2ccc(-c3ccccc3)cc2)c2cc(OCCCO)ccc2N1C(=O)c1ccc2ccccc2n1", "z-score": 0.356},
      {"smiles": "Cc1ccc(S[C@]2(C(=O)NCC(F)(F)F)CC(=O)N(C(C)C)[C@@H]2c2ccc(CO)cc2I)cc1", "z-score": -2.05},
      {"smiles": "C=CCC(OC(C)=O)[C@@H]1[C@@H](N(Cc2ccc(-c3cccc(C(F)(F)F)c3)o2)C(=O)Cc2ccc(F)cc2)c2cc(OCCCO)ccc2N1C(=O)Cc1ccc(OC)cc1", "note": "(stereo not given in full)", "z-score": 1.06},
      {"smiles": "COCCCN1C(=O)[C@@]2(Cc3ccccc31)c1ccccc1C(=O)N(Cc1ccccc1C(F)(F)F)[C@H]2c1ccc(CO)cc1", "z-score": 0.0241},
      {"smiles": "CCOC1=C2C(CN(S(=O)(=O)c3ccc(C)cc3)C2c2ccc(C)cc2)C2C(=O)N(c3ccccc3)C(=O)C2C1", "note": "(stereo not given)", "z-score": 0.366},
      {"smiles": "CC(C)(C)OC(=O)CC[C@@]1(C(=O)NCC(O)CO)N=C(c2ccc(OCCCO)cc2)O[C@@H]1c1ccccc1N=[N+]=[N-]", "note": "(stereo not given in full)", "z-score": 0.576},
      {"smiles": "[N-]=[N+]=NCc1ccccc1C[C@]1(C(=O)N2CCOCC2)N=C(c2ccc(OCCCO)cc2)O[C@H]1c1ccccc1N=[N+]=[N-]", "z-score": -1.61}
    ]}
  ]
}
